Compounds without any hit were thinned out: in the full panel of roughly 79,000, 15% have a hit. Active and inactive are the calls of the source. Rule as the data show it: active = growth inhibition above about 70%; inactive = the rest.
Assay: NCI Yeast Anticancer Drug Screen. Data for the rad18 strain (AID 177)
Conditions: S. cerevisiae rad18 mutant growth inhibition; at 100.0 µM; stronger effect = higher value
How it was run: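 Vehicle-treated cultures served as the baseline for scoring compound-induced growth inhibition in DNA-repair-mutant yeast.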

| Compound | growth inhibition |
| --- | --- |
| COc1nc2c(c(=O)n1C)N=C(c1ccccc1)[C@H](C(CC(=O)c1ccccc1)c1ccccc1)C(c1ccccc1)N2 (stereo partly specified) | 67% (inactive) |
| Cc1cc(-c2cc(C)c(O)c(C(C)(C)C)c2)cc(C(C)(C)C)c1O | 74% (active) |
| Nc1cc(N)c(N=Nc2cccc3c(S(=O)(=O)O)cccc23)cc1N=Nc1cc([N+](=O)[O-])ccc1O | 36% (inactive) |
| Nc1ccc(F)cc1S | 97% (active) |
| COc1cc(C2SCC(=O)N2c2ccc(-c3ccc(-n4c(-c5ccccc5)nc5ccccc5c4=O)cc3)cc2)ccc1O (stereo unspecified) | 7% (inactive) |
| Nc1ncnc2c1ncn2C1OC(CO)CC1O (stereo unspecified) | 92% (active) |
| COc1cc(CSc2ccc(O)cc2)cc(O)c1O | 10% (inactive) |
| CCOC(=O)C1N=[N+](c2ccccc2)C(=O)/C1=C\n1c(=S)[nH]c2ccc([N+](=O)[O-])cc21 (stereo unspecified) | 15% (inactive) |
| CNC(=O)OCc1c(COC(=O)NC)c2n(c1C)-c1ccc(OC)cc1CCC2 | 98% (active) |
| O=C(NNc1ccccc1)c1ccc(Cl)c(Cl)c1 | 88% (active) |
| Cc1ccc(CC2(OCCN(C)C)CCC(C(C)(C)C)CC2)cc1 (stereo unspecified) | 98% (active) |
| C[C@]12CC[C@H](O)CC1=CC[C@@H]1C2CC[C@]2(C)C(=O)NC(=O)CC12 (stereo partly specified) | 92% (active) |
| CCCC/C=C/C(C)(C(=O)OCC)C(=O)OCC | 35% (inactive) |
| CCc1c(Cl)c(C)cc(O)c1Cl | 50% (inactive) |
| O=C(/C=C(/c1ccccc1)N1CCCCC1)c1ccccc1 | 97% (active) |
| CCCC(=O)Oc1ccc(/C=N/NC(N)=S)nc1 | -10% (inactive) |
| CCc1nc2ccc(NCCN(C)C)c3c(=O)c4ccccc4n1c23 | 80% (active) |
| Cc1sc2ccc3ccccc3c2[n+]1C | 87% (active) |
| COc1c(O)c(C=O)c(Br)c(C=O)c1O | 90% (active) |
| Cc1ccc(Cl)cc1NC(=O)OCCN(C)C(=O)Nc1cc(Cl)ccc1C | 15% (inactive) |
| Cc1nc2ccccc2nc1NNc1ccccc1 | 58% (inactive) |

From PubChem BioAssay (NCI)
